Compound activity from PubChem BioAssay.
Peg3 prom inh: Peg3 promoter activity inhibition | HeLa PEG-Prom luciferase reporter, luminescence, overnight | inhibition, % at 20 µM | 360,000 tested, 1.7% active;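 active = inhibition of at least 50% at 20 µM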
CF NFkB inh: blocks PAF-induced NF-kB reporter in cystic fibrosis cells; KKLEB NF-kB-GFP reporter, GFP fluorescence overnight; AID 588850; 360,000 tested, 0.86% active; inhibition, % at 5 µM;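 active = at least 50% inhibition at 5 µM, scaled per plate between neutral and stimulator controls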;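 also: PAF is a Pseudomonas aeruginosa culture filtrate used as stimulus; plate controls were PAF-stimulated DMSO wells for no effect and unstimulated DMSO wells for full effect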
HIF-2a block: inhibitors of HIF-2a; 786-0 RCC cells HIF-2a reporter, luciferase luminescence, overnight; 360,000 tested, 0.72% active; inhibition, % at 18.8 µM;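 active = inhibition of the luminescence signal of 40% or more relative to plate controls, in a single-dose primary screen at 18.75 µM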
Shn3 inh set2: reduces Shn3 3'UTR luciferase signal in osteoblasts; Clone20 osteoblast Shn3 3'UTR firefly luciferase, 24 h; inhibition, % at 12.5 µM; 360,000 tested, 0.52% active; AID 588674;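 active = mean inhibition of at least 75% with every replicate also reaching 75%; inconclusive = mean inhibition at least 75% but some replicate below; inactive = mean inhibition below 75%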;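 also: 0% = median of neutral control wells and 100% = pilot-screen positive control compound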
KKLEB tox: reduces viability of KKLEB cystic fibrosis airway cells; KKLEB CF airway cells viability, ATPlite luminescence, overnight; stronger effect = lower value; cells stimulated with P. aeruginosa culture filtrate; activity change (cytotoxicity), % at 5 µM; 360,000 tested, 0.36% active; AID 602141;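 active = corrected activity change at or below -50% at 5 µM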
CF NFkB inh conf: CF NF-kB inhibition confirmation, single concentration | 1,300 tested, 64% active | KKLEB CF airway cells, PAF-induced NF-kB-GFP fluorescence, overnight | inhibition, % at 5 µM | shares compounds with CF NFkB inh; in the data active = inhibition above about 40%;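 also: stimulus PAF is a Pseudomonas aeruginosa filtrate and not platelet activating factor; plate controls were DMSO wells with stimulus for no effect and unstimulated DMSO wells for full effect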
Mdm2 MdmX conf: Mdm2/MdmX (human) interaction inhibition, confirmed; shares compounds with HIF-2a block; 740 tested, 99% active; inhibition, % at 8 µM; AID 504601; SaOS-2 split-luciferase Mdm2/MdmX complementation, luminescence;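 active = mean inhibition of the luminescence signal across two replicates at or above 26 percent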
Target sequence (O15151 whole entry, looked up): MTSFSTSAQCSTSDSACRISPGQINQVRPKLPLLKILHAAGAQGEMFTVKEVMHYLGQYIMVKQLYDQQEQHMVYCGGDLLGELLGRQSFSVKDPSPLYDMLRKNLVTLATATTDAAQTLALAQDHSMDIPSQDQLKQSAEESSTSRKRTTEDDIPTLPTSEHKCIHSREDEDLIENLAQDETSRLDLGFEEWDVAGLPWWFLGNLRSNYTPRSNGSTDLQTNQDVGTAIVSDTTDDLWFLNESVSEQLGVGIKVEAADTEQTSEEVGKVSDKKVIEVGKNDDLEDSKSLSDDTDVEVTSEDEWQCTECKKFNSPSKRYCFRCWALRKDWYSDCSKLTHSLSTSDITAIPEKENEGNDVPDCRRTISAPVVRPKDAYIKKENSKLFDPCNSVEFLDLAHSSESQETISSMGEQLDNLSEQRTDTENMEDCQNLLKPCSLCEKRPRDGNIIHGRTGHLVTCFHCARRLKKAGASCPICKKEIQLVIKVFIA
Target sequence (Q00987 whole entry, looked up): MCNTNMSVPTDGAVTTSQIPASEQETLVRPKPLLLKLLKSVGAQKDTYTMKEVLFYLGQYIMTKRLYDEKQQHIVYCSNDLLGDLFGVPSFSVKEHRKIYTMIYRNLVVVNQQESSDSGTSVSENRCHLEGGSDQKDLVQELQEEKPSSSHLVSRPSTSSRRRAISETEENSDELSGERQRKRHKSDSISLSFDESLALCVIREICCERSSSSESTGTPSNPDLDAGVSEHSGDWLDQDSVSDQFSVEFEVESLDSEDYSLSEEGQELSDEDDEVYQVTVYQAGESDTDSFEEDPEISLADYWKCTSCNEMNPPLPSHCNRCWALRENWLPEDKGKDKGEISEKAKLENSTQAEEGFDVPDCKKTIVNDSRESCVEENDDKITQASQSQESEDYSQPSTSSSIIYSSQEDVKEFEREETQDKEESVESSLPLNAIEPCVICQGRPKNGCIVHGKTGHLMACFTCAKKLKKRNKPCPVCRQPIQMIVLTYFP
HIF-2a inh conf: confirmation of HIF-2a inhibitors; shares compounds with HIF-2a block; 786-0 RCC cells, HIF-2a luciferase reporter luminescence, overnight; inhibition, % at 18.8 µM; 1,800 tested, 56% active; AID 651580;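 active = mean inhibition across four replicates of at least 40 percent at the single tested concentration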
HIF-1a cs: inhibits HIF-1a reporter, a counter-screen for HIF-2a inhibitors; shares compounds with HIF-2a block; MiaPaCa-2 HIF-1a luciferase reporter, desferoxamine, overnight; inhibition, % at 18.8 µM; 1,800 tested, 72% active;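 active = mean inhibition of the reporter signal across four replicates at the single tested dose of 50% or more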
The depositor's hits bear a star. An excerpt weighted towards active compounds, which were near 2.6% of everything screened.

For COc1ccc(C2c3ccc(O)cc3Oc3ncn(Cc4ccco4)c(=N)c32)cc1OC (stereo unspecified) the results were Peg3 prom inh 12.3, CF NFkB inh 8.3, HIF-2a block 20.2, Shn3 inh set2 -3.7 and KKLEB tox -20.6.
CCS(=O)(=O)c1ncc(Cl)c(C(=O)Nc2ccccc2OC)n1 was read as Peg3 prom inh 103.6*, CF NFkB inh 85.0*, HIF-2a block 92.6*, Shn3 inh set2 96.8*, KKLEB tox -36.1, CF NFkB inh conf 96.4*, HIF-2a inh conf 0.6 and HIF-1a cs 99.3*.
For CC1(C)Cc2c(cnn2-c2ccc(F)cc2)C(NC(=O)CCN2CCCC2=O)C1 (stereo unspecified) the results were Peg3 prom inh -100.3, CF NFkB inh 1.3, HIF-2a block -117.4, Shn3 inh set2 -28.3 and KKLEB tox -12.9.
`COc1ccc2cc3c(N)nn(C(=O)c4ccc(Cl)c([N+](=O)[O-])c4)c3nc2c1` gave Peg3 prom inh -1.1, CF NFkB inh 65.3*, HIF-2a block 0.8, Shn3 inh set2 9.7, KKLEB tox -7.4, CF NFkB inh conf 38.6 and Mdm2 MdmX conf 96.5*.
Screening O=C1OCCC1=COCCCCCOC=C1CCOC1=O returned Peg3 prom inh -2.9, CF NFkB inh -17.1, HIF-2a block 5.8, Shn3 inh set2 -1.4 and KKLEB tox 19.3.
`Cn1nnnc1Sc1ncnc2scc(-c3ccc[nH]3)c12` gave Peg3 prom inh -48.4, CF NFkB inh 83.0*, HIF-2a block 72.2*, Shn3 inh set2 70.9, KKLEB tox -8.9, CF NFkB inh conf 64.3*, HIF-2a inh conf 40.9* and HIF-1a cs 99.6*.
For COc1ccc(C(=O)c2sc(Nc3ccccc3)c(C(=O)Nc3ccc(OC)c(OC)c3)c2N)cc1 the results were Peg3 prom inh 4.3, CF NFkB inh 10.4, HIF-2a block -77.8, Shn3 inh set2 4.0 and KKLEB tox -12.2.
Cc1ccc(Cl)cc1NS(=O)(=O)c1ccccc1 was read as Peg3 prom inh -1.2, CF NFkB inh 9.7, HIF-2a block 4.0, Shn3 inh set2 -28.2 and KKLEB tox 6.3.
Screening CC(C)Nc1nc(Nc2ccc(Cl)cc2F)c2sccc2n1 returned Peg3 prom inh 9.0, CF NFkB inh 25.9, HIF-2a block 7.1, Shn3 inh set2 12.9 and KKLEB tox -19.7.
Screening NC(=O)CC(NC(=O)c1ccc(Br)cc1)c1ccc(N2CCC(Cc3ccccc3)CC2)c([N+](=O)[O-])c1 (stereo unspecified) returned Peg3 prom inh -4.9, CF NFkB inh -20.8, HIF-2a block 9.2, Shn3 inh set2 62.3 and KKLEB tox -2.3.
For O=C(Cc1csc(Nc2nc(=S)[nH]c3ccccc23)n1)NCc1ccc(Cl)cc1 the results were Peg3 prom inh 31.2, CF NFkB inh 19.1, HIF-2a block -5.0, Shn3 inh set2 9.6 and KKLEB tox -40.8.
O=C(COc1coc(CN2CCc3ccccc3C2)cc1=O)Nc1cccc(F)c1 was read as Peg3 prom inh -17.9, CF NFkB inh -6.9, HIF-2a block -26.0, Shn3 inh set2 -4.2 and KKLEB tox -2.9.
Screening COc1cc(/C=C/C(=O)c2ccc([N+](=O)[O-])o2)ccc1O returned Peg3 prom inh 100.9*, CF NFkB inh 83.4*, HIF-2a block 96.9*, Shn3 inh set2 97.3*, KKLEB tox -21.0, CF NFkB inh conf 2.2, HIF-2a inh conf 78.8* and HIF-1a cs 104.6*.
For Cc1ccc(-c2cnc(C(O)c3ccc(Cl)c(Cl)c3)[nH]2)cc1 (stereo unspecified) the results were Peg3 prom inh 12.2, CF NFkB inh 3.2, HIF-2a block -2.7, Shn3 inh set2 8.6 and KKLEB tox -7.9.
For Cc1nn(CC(=O)NCCCN2C(C)CCCC2C)c(=O)c2cc3occc3n12 (stereo unspecified) the results were Peg3 prom inh 2.9, CF NFkB inh 5.4, HIF-2a block 7.2, Shn3 inh set2 -20.0 and KKLEB tox 0.3.
NNC(=O)C1CCN(S(=O)(=O)c2ccc(Cl)cc2)CC1 was read as Peg3 prom inh 3.3, CF NFkB inh -11.8, HIF-2a block 9.9, Shn3 inh set2 5.4 and KKLEB tox 5.6.
O=C1NC[C@H](Cc2ccccc2)N(C[C@H]2CCCN2C[C@H](Cc2ccccc2)N2C[C@H](Cc3ccccc3)N(CC3CCCCCC3)C(=O)C2=O)C1=O was read as Peg3 prom inh 53.7*, CF NFkB inh 56.1*, HIF-2a block 80.4*, Shn3 inh set2 5.7, KKLEB tox -24.4, CF NFkB inh conf 19.9, HIF-2a inh conf 1.9 and HIF-1a cs 105.5*.
For O=C(NCC1OCCc2ccccc21)c1ccc(NC(=O)c2cccc(Br)c2)cc1 (stereo unspecified) the results were Peg3 prom inh 3.3, CF NFkB inh 20.1, HIF-2a block 3.9, Shn3 inh set2 30.2 and KKLEB tox -19.4.
Screening Cc1cccc(NS(=O)(=O)c2ccc(-c3cnc(C4CC4)o3)cc2)c1C returned Peg3 prom inh 31.8, CF NFkB inh 51.8*, HIF-2a block 41.7*, Shn3 inh set2 29.4, KKLEB tox 11.0, CF NFkB inh conf 87.0*, HIF-2a inh conf 19.9 and HIF-1a cs 66.9*.
For O=C(NCc1ccco1)c1nc2c(nnn2Cc2ccccc2Cl)c(=O)[nH]1 the results were Peg3 prom inh 93.8*, CF NFkB inh 89.7*, HIF-2a block 45.3*, Shn3 inh set2 11.1, KKLEB tox -48.8, CF NFkB inh conf 99.9*, HIF-2a inh conf 57.1* and HIF-1a cs 105.9*.
For CCCn1c(SCC(=O)NNC(=O)c2ccc(C)cc2)nnc1C(C)C the results were Peg3 prom inh 3.1, CF NFkB inh -12.2, HIF-2a block 7.6, Shn3 inh set2 2.1 and KKLEB tox -10.9.
For O=c1c(Cl)c(Cl)cnn1Cc1nnc(-c2ccccc2Br)o1 the results were Peg3 prom inh 106.4*, CF NFkB inh 83.8*, HIF-2a block 96.0*, Shn3 inh set2 77.6, KKLEB tox -24.8, CF NFkB inh conf 44.5*, Mdm2 MdmX conf 101.0*, HIF-2a inh conf 73.4* and HIF-1a cs 106.3*.
Screening COc1ccc2cc3c(N)nn(C(=O)c4ccccc4[N+](=O)[O-])c3nc2c1 returned Peg3 prom inh 4.2, CF NFkB inh 70.8*, HIF-2a block 32.1, Shn3 inh set2 13.5, KKLEB tox -28.1, CF NFkB inh conf 93.3* and Mdm2 MdmX conf 92.7*.
